According to PubChem BioAssay AID624348 (National Center for Advancing Translational Sciences (NCATS), 2012):
Active and inactive are the calls of the source.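 How the source made its calls: active means concentration cutting cell viability by half at or below 20 µM after three days; inconclusive means half-viability concentration between 20 and 30 µM; inactive means half-viability concentration of 30 µM or more.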

Assay: qHTS for Inducers of the Endoplasmic Reticulum Stress Response (ERSR) in Human Glioma: Hit Validation in Cytotoxic Counterscreen
Conditions: U87-MG glioma viability, CellTiter-Glo ATP luminescence, 72 h
Text: Primary protein unfolding takes place for many diseases, including diabetes and hypoxia, , and triggers a reaction in the cells called ER stress response (ERSR). ). ERSR is designed as a repair mechanism, but ultimately leads to cell death via apoptosis if conditions triggering protein unfolding persist (1). The molecular clue to ERSR activation is the enhancement of the expression of key molecular chaperones, including the glucose regulated protein (GRP) 78. GRP78 is the main sensor for protein folding and the main actuator of the ERSR. In a collaboration between the Southern Research Institute and the NIH Chemical Genomics Center, a cell based screen was developed that reliably uses GRP78 as a sensor to identify small molecules as inducers of ERSR. In resting conditions, GRP78 binds proteins and acts as a natural repressor. Once unfolded proteins are present in the ER, GRP78 releases some of the repressors and binds to the unfolded proteins. The release of the repressors executes the ERSR program. Using a human glioma cell line in a miniaturized, luminescent format, a high-throughput screen was developed to identify actuators of the ERSR. This assay validates the hits identified in the primary screen in this cytotoxic counterscreen. Activity is undesirable in this assay. NIH Chemical Genomics Center [NCGC] NIH Molecular Libraries Probe Centers Network [MLPCN] MLPCN Grant: DA031669 Assay Submitter (PI): Maurizio Grimaldi, Southern Research Institute (1) Soboloff, J. and S. A. Berger (2002). "Sustained ER Ca2+ depletion suppresses protein synthesis and induces activation-enhanced cell death in mast cells." J Biol Chem 277(16): 13812-20.
Wild type U87-MG are dispensed at density 1000 cells/well into Greiner white solid bottom 1536-well assay plates. […] The plates are incubated at room temperature for 10 minutes and read in a ViewLux high-throughput CCD imager (PerkinElmer), wherein end-point measurements of luminescence through the quantitation of the ATP content, an indicator of metabolically active cells, are acquired.

| SMILES | outcome |
| --- | --- |
| CC(C)Cc1nn2c(=O)cc(COC(=O)CNC(=O)c3ccc(C(C)(C)C)cc3)nc2s1 | inactive |
| CC(=O)N1CCOc2cc(S(=O)(=O)Nc3c(C)cccc3C(C)C)c(Cl)cc21 | inactive |
| Cc1ccc(-c2cc(NC(=O)C(C)Oc3ccc(C)c(C)c3)on2)cc1 (stereo not drawn) | inactive |
